# According to PubChem BioAssay (EPA / NIEHS):
# Several values for one entry are separate records, joined by “and”; a condition that tells them apart may be missing. Equal values may be shown once. Activity calls are given as the source filed them. The calls were made as follows: active = hit-call score of the fitted dose curve at least 0.9, where 1 is the maximum; inactive = score below 0.9.
# Experiment: ATG_ERE_CIS: Attagene CIS-FACTORIAL HepG2 Assay for Estrogen Response Element (ERE) (AID 2282940)
# Settings: HepG2 ERE cis-reporter, Attagene RNA transcript; actives raise or lower the signal
# In short: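 Measuring endogenous transcription factor output, the assay doses transfected HepG2 cells for 24 hours and quantifies reporter transcripts by fluorescent RT-PCR and capillary electrophoresis, with DMSO as baseline.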
Structure (SMILES),AC50,outcome
c1ccc2c(c1)Cc1ccccc1-2,100 µM (active),–
CN1CCN(c2ccccc2/C=C2\SCCN(c3ccc(Cl)c(Cl)c3)C2=O)CC1,–,inactive
FC(F)(I)C(F)(F)C(F)(F)C(F)(F)C(F)(F)C(F)(F)I,0.0192 µM (active),–
CCc1ccc(CCOc2ccc(CC3SC(=O)NC3=O)cc2)nc1 (configuration not stated),19.8 µM (active) and 41.4 µM (active),–
CC(C)(C)CC(C)(C)c1ccc(O)c(-n2nc3ccccc3n2)c1,–,inactive
CC(C)(C)c1ccc(O)c(C(C)(C)C)c1,–,inactive
N#C[C@@H]1CC(F)(F)CN1C(=O)CNC1CC2CCC(C1)N2c1ncccn1 (some centres not stated),–,inactive
NC(=O)N1C(=O)C(C(=O)c2cc(Cl)cs2)c2cc(F)c(Cl)cc21 (configuration not stated),–,inactive
CCCCCCCCCCCCCCCS(=O)(=O)Oc1ccccc1,–,inactive
CCCCCCCC(=O)O,–,inactive
Cc1cc(CCN2CCN(c3nsc4ccccc34)CC2)cc2c1NC(=O)CC2(C)C,–,inactive
COCC(C)O (configuration not stated),–,inactive
CCCCC(CC)COC(=O)CCCCC(=O)OCc1ccccc1 (configuration not stated),–,inactive
COc1ccc([N+](=O)[O-])cc1N,–,inactive
CCOC(=O)CC(O)(CC(=O)OCC)C(=O)OCC,–,inactive
CCCCCCCCC(=O)O,–,inactive
Cc1cc(C)c(O)c(C)c1,–,inactive
CCCCC[C@H](O)CC(=O)CCc1ccc(O)c(OC)c1,–,inactive
NCC(F)(F)C(F)(F)C(F)(F)C(F)(F)C(F)(F)C(F)(F)C(F)(F)F,–,inactive
O=[N+]([O-])c1ccc(O)cc1,–,inactive
COC(=O)CCCCC(=O)OC,–,inactive
CC(C)CCCCCCOC(=O)CCCCC(=O)OCCCCCCC(C)C,–,inactive
